Assay outcomes: PubChem, several laboratories
MEKK3 PB1 HTS – raises or lowers MEK5 binding to the human MEKK3 PB1 domain; bead-based flow cytometry, Alexa488-MEK5 binding to MEKK3; actives lie on both sides; 0 = blocked by unlabeled MEK5, 100 = vehicle; binding response (% of control), % at 10 µM; actives 1.4% (n = 290,000);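 active means binding response more than 3 SD above or below the average of its plate-row segment, actives on both sides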;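 further: Alexa488 bead fluorescence after subtracting the streptavidin-only scavenger bead signal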
Target sequence (Q99759 whole entry, looked up, the tested form may be a part): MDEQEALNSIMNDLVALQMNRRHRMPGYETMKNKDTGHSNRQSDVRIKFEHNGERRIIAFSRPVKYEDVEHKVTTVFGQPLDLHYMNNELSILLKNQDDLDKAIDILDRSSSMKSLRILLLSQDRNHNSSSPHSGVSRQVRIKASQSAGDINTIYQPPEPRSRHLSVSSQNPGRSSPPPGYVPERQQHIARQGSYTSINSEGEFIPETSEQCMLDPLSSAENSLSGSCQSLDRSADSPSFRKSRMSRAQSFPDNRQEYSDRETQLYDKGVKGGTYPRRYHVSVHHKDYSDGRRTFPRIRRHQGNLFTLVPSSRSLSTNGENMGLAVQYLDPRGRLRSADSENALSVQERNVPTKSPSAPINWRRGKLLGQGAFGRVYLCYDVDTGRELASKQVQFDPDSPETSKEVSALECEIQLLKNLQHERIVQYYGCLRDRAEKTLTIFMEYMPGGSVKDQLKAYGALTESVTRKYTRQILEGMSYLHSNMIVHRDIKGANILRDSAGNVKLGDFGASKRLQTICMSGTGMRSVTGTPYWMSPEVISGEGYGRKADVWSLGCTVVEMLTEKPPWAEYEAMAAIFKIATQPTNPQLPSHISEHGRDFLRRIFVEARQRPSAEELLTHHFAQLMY
MEKK2mut PB1 HTS – signal of MEK5 binding to mutant human MEKK2 PB1 domain | bead flow cytometry, Alexa488-MEK5 binding to MEKK2 mutant | percent response, % at 10 µM | actives 0.35% (n = 290,000) | AID 1530; in the data active means percent response above about 24%, passing the limit was not always enough
Arbovirus anti – arbovirus infection inhibition; arbovirus infection cell-based antiviral screen; inhibition, % at 10 µM; actives 0.37% (n = 200,000); in the data active means inhibition above about 30%
MEKK2 WT-MEK5 – raises or lowers MEK5 binding to wildtype human MEKK2 PB1 domain. actives 1.1% (n = 290,000). bead flow cytometry, Alexa488-MEK5 binding to MEKK2 WT; actives lie on both sides. binding response (% of control), % at 10 µM. AID 1531; in the data active means binding response below about 67% or above about 130%
Pf gamet viab – kills late stage P. falciparum gametocytes. P. falciparum stage V gametocytes, ATP luminescence, 24 h. inhibition, % at 10.9 µM. actives 0.065% (n = 150,000). AID 743093;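 active means inhibition above the mean plus 3 SD of compounds within the control limits, set per campaign, cut at about 38% in these data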;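 further: 0% = DMSO wells and 100% = medium only without gametocytes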
MEKK2wt confirm – raises or lowers MEK5 binding to wildtype human MEKK2, retest; shares compounds with MEKK3 PB1 HTS; bead flow cytometry, Alexa488-MEK5 binding to MEKK2 WT; actives lie on both sides; binding response (% of control), % at 10 µM; actives 2.4% (n = 5,900); in the data active means binding response below about 16% or above about 210%; inactive means in between
MEKK2mut-MEK5 – signal of MEK5 binding to mutant human MEKK2, retest; bead flow cytometry, Alexa488-MEK5 binding to MEKK2 mutant; percent response, % at 10 µM; shares compounds with MEKK3 PB1 HTS; actives 2% (n = 5,900); in the data active means percent response mostly above about 71%, no sharp cut-off; inactive means mostly below about 38%;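 further: higher means compound restores mutant binding toward wildtype level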
MEKK3-MEK5 inh – MEKK3-MEK5 PB1 inhibition, single concentration confirmation; shares compounds with MEKK3 PB1 HTS; bead flow cytometry, Alexa488-MEK5 binding to MEKK3; active compounds read low; binding response (% of control), % at 10 µM; actives 1.8% (n = 5,900); AID 1894;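 active means binding response below 72% of control, or above a set upper limit, though filed actives all read lower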;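 further: 100% = DMSO only wells and 0% = binding blocked by excess unlabeled MEK5; lower values mean stronger disruption of MEK5 binding to MEKK3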
The depositor's hits bear a star; x = not tested or not shown; [ ] = dose if it differs, or a comment. The list is not random: actives were taken first. Their share in the collection is about 2.4%.

SMILES | MEKK3 PB1 HTS | MEKK2mut PB1 HTS | Arbovirus anti | MEKK2 WT-MEK5 | Pf gamet viab | MEKK2wt confirm | MEKK2mut-MEK5 | MEKK3-MEK5 inh
COc1ccc(C2C(C(=O)N3CCC(C(N)=O)CC3)CC(=O)N2c2ccc(OC)cc2)cc1 (centres undefined) | 96 | -7 | 0 | 92 | 17 | x | x | x
Cc1ccc(C(=O)CSc2nnc3c4ccccc4nc(C(C)(C)C)n23)cc1 | 106 | 1 | -7 | 96 | 10 | x | x | x
CC(C)c1ccc(NC2CCCN(C(=O)c3ccoc3)C2)cc1 (centres undefined) | 106 | 12 | x | 102 | x | x | x | x
CCc1nnc(NC(=O)C2CC(=O)N(Cc3ccco3)C2)s1 (centres undefined) | 122* | 6 | 8 | 116 | 13 | 101 | -3 | 100
Cc1cc(C(=O)N2CCCC(CO)(Cc3ccc(F)cc3)C2)c(C)o1 (centres undefined) | 102 | 6 | x | 106 | x | x | x | x
CCc1cccc2c(C(=O)C(F)(F)F)cn(CC(=O)N3CCOCC3)c12 | 147* | 6 | 12 | 124 | x | 105 | 2 | 107
CN1C(=O)C(CC(=O)N2CCN(C(c3ccccc3)c3ccccc3)CC2)N(C)C1=O (centres undefined) | 1.0*[inhibitor] | -17 | -3 | 1.0*[inhibitor] | x | 105 | 2 | 102
COC(=O)C(C)N(C#N)c1nc(C)cc(C)n1 (centres undefined) | 131* | 7 | 6 | 117 | 20 | 107 | 6 | 104
O=C(O)C(Cc1c[nH]c2ccccc12)NS(=O)(=O)c1ccc2ccccc2c1 (centres undefined) | 95 | -1 | -3 | 96 | 4 | x | x | x
CCc1cccc(C)c1NC(=S)NCc1ccc2c(c1)cc(C)n2C | 84 | -3 | 2 | 72*[inhibitor] | x | 104 | 5 | 105
C#CC(C)(CC)NC(=O)c1cc2nc(C3CC3)cc(C(F)(F)F)n2n1 (centres undefined) | 107 | -2 | 16 | 98 | 2 | x | x | x
C=CCOc1ccc(/C=N/N2C(=O)C(CC(=O)Nc3ccc(F)cc3F)SC2=NC)cc1 (centres undefined) | 128* | 0 | -25 | 101 | -19 | 102 | 0 | 106
O=C(CSc1ccc(F)cc1)NC1CCCCC1 | 2.0*[inhibitor] | -84 | 6 | 1.0*[inhibitor] | 6 | 106 | 5 | 107
Cc1onc(-c2c(F)cccc2Cl)c1C(=O)NCc1ccc2c(c1)OCO2 | 104 | 7 | x | 107 | x | x | x | x
CCOC(=O)c1c(CC(C)C)csc1NC(=O)c1ccccc1C(=O)O | 73 | -7 | x | 75 | 26 | x | x | x
O=C1Nc2ccc3sc4ccccc4c3c2C1=O | 83 | 1 | x | 101 | 7 | x | x | x
COc1cccc(/C(=N/O)C2CC2c2ccc(Cl)cc2)c1 (centres undefined) | 101 | -6 | -7 | 94 | -4 | x | x | x
Cn1cccc1CC(=O)NNC(=O)Nc1cccc(Cl)c1 | 129* | -1 | -5 | 105 | 1 | 106 | 5 | 104
COc1ccc2ccccc2c1/C=N/O | 133* | 6 | 9 | 121 | -8 | 98 | 1 | 101
CN(C)C(=O)Nc1ccccc1CC[N+](=O)[O-] | 113 | 0 | 10 | 113 | 3 | x | x | x
Cc1ccc(/C=N/NC(=O)Cc2c(F)cccc2Cl)s1 | 101 | -3 | x | 96 | x | x | x | x
COc1ccc(OCC(=O)Nc2ccccc2OC)cc1 | 94 | 1 | -1 | 93 | 12 | x | x | x
C=C(C)C(=O)Nc1nnc(-c2ccccc2C)s1 | 74*[inhibitor] | -9 | -3 | 66 | x | 103 | 4 | 102
CCOc1ccccc1N(CC(=O)NC1CCCCC1)S(C)(=O)=O | 74*[inhibitor] | -5 | -7 | 78 | x | 99 | -2 | 95
Clc1ccc(N2CCN(/N=C/c3cccnc3)CC2)cc1 | 102 | 4 | x | 108 | x | x | x | x
SMILES | MEKK3 PB1 HTS | MEKK2mut PB1 HTS | Arbovirus anti | MEKK2 WT-MEK5 | Pf gamet viab | MEKK2wt confirm | MEKK2mut-MEK5 | MEKK3-MEK5 inh
COc1ccc(N2C(=O)CCC2(C#N)c2ccc(Br)cc2)cc1 (centres undefined) | 49*[inhibitor] | -25 | 7 | 63 | -15 | 98 | -5 | 102
COCc1c(C#N)c(NCCc2ccccc2)nc(C)c1[N+](=O)[O-] | 128* | 1 | -1 | 106 | 15 | -1.0*[inhibitor] | -29 | 0.0*
CC1(C)S[C@@H]2C(C(=O)OCc3ccccc3)NC(=O)N2C1C(=O)OCc1ccccc1 (some centres undefined) | 103 | -1 | x | 97 | 12 | x | x | x
O=C1CC(N(CCc2ccccc2)C(=S)Nc2ccccc2)C(=O)N1c1ccc(Br)cc1 (centres undefined) | 102 | 16 | -35 | 149* | -21 | 140 | 16 | 107
COc1ccc(/C=N/NC(=O)CCn2nc(C)cc2C)cc1O | 100 | 6 | x | 103 | -3 | x | x | x
CN1CCN(c2ccc(NC(=O)c3ccc(-c4ccc(Cl)cc4)o3)cc2)CC1 | 108 | 43* | x | 171* | x | 195 | 72* | 114
CCN(CC)c1ccc(/C=N/N2CCN(c3ccccn3)CC2)cc1 | 103 | 0 | x | 104 | 7 | x | x | x
O=C(N/N=C/c1cn(Cc2cccc(F)c2)c2ccccc12)c1cc(O)cc(O)c1 | 79*[inhibitor] | -17 | x | 65*[inhibitor] | x | 74 | -13 | 81
CC/C(=C\C(=O)c1ccncc1)Nc1ccc(O)cc1 | 107 | 25* | -4 | 113 | 3 | 96 | -10 | 98
COc1ccc(OC)c(/C(O)=C/C(=O)C(=O)Nc2cc(C)cc(C)c2)c1 | 126* | 4 | 0 | 120 | x | 96 | -5 | 97
CSc1ccc(/C=C(/NC(=O)c2ccco2)C(=O)N2CCOCC2)cc1 | 106 | 10 | x | 112 | x | x | x | x
COC(=O)c1cc(NC(=O)c2ccc(F)cc2)cc(C(=O)OC)c1 | 89 | 103* | -3 | x | -12 | 98 | -2 | 98
CCN(CC)c1ccc(C(=O)NNC(=O)CCl)cc1 | 42*[inhibitor] | -18 | 9 | 46*[inhibitor] | 3 | 105 | 5 | 106
CCn1c(CNC(=O)c2cccs2)nnc1SCC(=O)Nc1ccc(Cl)cc1 | 128* | 0 | -15 | 110 | 0 | 97 | -5 | 95
COc1ccc(S(=O)(=O)N2CCSCC2)cc1C(N)=O | 103 | 2 | x | 111 | -36 | x | x | x
COc1ccccc1NC(=O)C(C/C=C(\C)Cl)C(C)=O (centres undefined) | 79*[inhibitor] | -9 | -7 | 83 | x | 103 | -6 | 101
Cc1[nH]c2ccccc2c1C(=O)COC(=O)Cn1c(C(F)(F)F)nc2ccccc21 | 99 | 1 | 5 | 98 | 10 | x | x | x
O=C1NC(Cc2ccccc2)C(=O)N1CC(=O)N1CCCc2ccccc21 (centres undefined) | 101 | 0 | 2 | 93 | 8 | x | x | x
NS(=O)(=O)c1ccc(CCNC(=O)C2CCN(S(=O)(=O)c3ccc(Br)s3)CC2)cc1 | 2.0*[inhibitor] | -46 | 7 | 3.0*[inhibitor] | x | 104 | 4 | 103
